Assay results: PubChem BioAssay AID1159580 (chemical genetic matrix, 2015)
“And” between values parts separate entries of the source, which are not always exact repeats. Equal values may be shown once. Among all 5,500 compounds or so, about 2,000 (36%) were called active. Another 18% or so got no clear call; they are omitted. No stated cut-off is given here; in the data, active means normalized growth mostly below about 0.91 (no sharp cut-off); inconclusive means no clear call, values can overlap the other calls; inactive means mostly above about 0.92. This is one part of the list.

Test: chemical genetic growth profiling, strain panel (AID 1159580);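 further: tested at 20 µM; growth read once vehicle control cultures reached saturation at 30 °C; 1 = growth at the plate median or of vehicle wells; lower values mean less growth of the strain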
Conditions: growth OD
[1] = S. cerevisiae deletion strains, locus YAL013W, strain DEP1, hits give low values
[2] = S. cerevisiae deletion strains, locus YBR229C, strain ROT2, hits give low values
[3] = S. cerevisiae deletion strains, locus YDL101C, strain DUN1, hits give low values
[4] = S. cerevisiae deletion strains, locus YDR150W, strain NUM1, hits give low values
[5] = S. cerevisiae deletion strains, locus YEL061C, strain CIN8, hits give low values
[6] = S. cerevisiae deletion strains, locus YGR078C, strain PAC10, hits give low values
[7] = S. cerevisiae deletion strains, locus YHR030C, strain SLT2, hits give low values
[8] = S. cerevisiae deletion strains, locus YHR087W, strain rtc3, hits give low values
[9] = S. cerevisiae deletion strains, locus YJR043C, strain POL32, hits give low values
[10] = S. cerevisiae deletion strains, locus YJR075W, strain HOC1, hits give low values
[11] = S. cerevisiae deletion strains, locus YLR039C, strain RIC1, hits give low values
[12] = S. cerevisiae deletion strains, locus YLR058C, strain SHM2 (second series), hits give low values
[13] = S. cerevisiae deletion strains, locus YLR085C, strain ARP6, hits give low values
[14] = S. cerevisiae deletion strains, locus YLR262C, strain YPT6, hits give low values
[15] = S. cerevisiae deletion strains, locus YML094W, strain GIM5, hits give low values
[16] = S. cerevisiae deletion strains, locus YMR219W, strain ESC1, hits give low values
[17] = S. cerevisiae deletion strains, locus YNL153C, strain GIM3, hits give low values
[18] = S. cerevisiae deletion strains, locus YNL298W, strain CLA4 (second series), hits give low values
[19] = S. cerevisiae deletion strains, locus YNL322C, strain KRE1, hits give low values
[20] = S. cerevisiae deletion strains, locus YNR030W, strain Alg12, hits give low values
[21] = S. cerevisiae deletion strains, locus YPL055C, strain LGE1, hits give low values
[22] = S. cerevisiae deletion strains, locus YPL241C, strain CIN2, hits give low values
[23] = S. cerevisiae deletion strains, locus YPR135W, strain CTF4, hits give low values
[24] = S. cerevisiae deletion strains, locus YGR052W, strain FMP48, hits give low values
[25] = S. cerevisiae deletion strains, locus YHR079C, strain IRE1, hits give low values
[26] = S. cerevisiae deletion strains, locus YHR082C, strain KSP1, hits give low values
[27] = S. cerevisiae deletion strains, locus YJL095W, strain BCK1, hits give low values
[28] = S. cerevisiae deletion strains, locus YJR066W, strain TOR1, hits give low values
[29] = S. cerevisiae deletion strains, locus YKL203C, strain TOR2, hits give low values
[30] = S. cerevisiae deletion strains, locus YLR113W, strain HOG1, hits give low values
[31] = S. cerevisiae deletion strains, locus YNL183C, strain NPR1, hits give low values
[32] = S. cerevisiae deletion strains, locus YNL207W, strain RIO2, hits give low values
[33] = S. cerevisiae deletion strains, locus YOR119C, strain RIO1, hits give low values
[34] = S. cerevisiae deletion strains, locus YOR231W, strain MKK1, hits give low values
[35] = S. cerevisiae deletion strains, locus YPL256C, strain CLN2, hits give low values

Measured: normalized growth

Cc1cc(NS(=O)(=O)c2ccc(NS(=O)(=O)c3cc(C)c(Cl)cc3C)cc2)no1
inactive: [1] 0.991 | [2] 0.994 | [3] 1 | S. cerevisiae deletion strains, locus YDL134C, strain PPH21, hits give low values 0.968 | [4] 1.07 | [5] 0.984 | [6] 1.01 | [7] 1.08 | [8] 0.982 | [9] 1.04 | [10] 1.01 | [11] 1 | [12] 0.979 | [13] 0.947 | [14] 1.09 | [15] 0.971 | [16] 0.99 | S. cerevisiae deletion strains, locus YMR263W, strain SAP30, hits give low values 1.02 | S. cerevisiae deletion strains, locus YNL128W, strain TEP1, hits give low values 0.981 | [17] 1.01 | [18] 0.979 | [19] 0.99 | [20] 1.01 | S. cerevisiae deletion strains, locus YOL006C, strain TOP1, hits give low values 0.985 | [21] 1.04 | [22] 0.985 | [23] 1.09 | S. cerevisiae strains, strain wild type, hits give low values 0.974

O=S(=O)(Nc1ccc(Oc2ccc(Cl)cc2)cc1)c1ccccc1
inactive: [3] 0.911 | [10] 0.899 | [12] 0.998 | [19] 1.04
active: [1] 0.219 | [2] 0.923 | S. cerevisiae deletion strains, locus YCL061C, strain MRC1, hits give low values 0.851 | [4] 0.518 | [5] 0.51 | [24] 0.122 | [6] 0.901 | [7] 0.114 and 0.113 | [25] 0.199 | [26] 0.137 | [8] 0.866 | [27] 0.108 | [9] 0.843 | [28] 0.206 | [29] 0.274 | [11] 0.293 | [13] 0.247 | [30] 0.166 | [14] 0.117 | [15] 0.483 | [16] 0.925 | [17] 0.879 | [31] 0.154 | [32] 0.248 | [18] 0.321 | [20] 0.191 | [33] 0.226 | [34] 0.159 | [21] 0.106 | [22] 0.341 | [35] 0.239 | [23] 0.309

O=S(=O)(Nc1ccc(Oc2ccc(OC(F)(F)F)cc2)cc1)c1cccc(Cl)c1
active: [7] 0.562 | [30] 0.695 | [35] 0.75
inactive: S. cerevisiae deletion strains, locus YAR019C, strain CDC15, hits give low values 0.982 | S. cerevisiae deletion strains, locus YBL105C, strain PKC1, hits give low values 0.973 | S. cerevisiae deletion strains, locus YBR135W, strain CKS1, hits give low values 0.978 | S. cerevisiae deletion strains, locus YBR136W, strain MEC1, hits give low values 0.982 | S. cerevisiae deletion strains, locus YBR160W, strain CDC28, hits give low values 0.981 | S. cerevisiae deletion strains, locus YDL017W, strain CDC7, hits give low values 0.982 | S. cerevisiae deletion strains, locus YDL028C, strain MPS1, hits give low values 0.982 | [3] 0.991 | S. cerevisiae deletion strains, locus YDL108W, strain KIN28, hits give low values 0.976 | S. cerevisiae deletion strains, locus YDL132W, strain cdc53, hits give low values 0.988 | S. cerevisiae deletion strains, locus YDL214C, strain PRR2, hits give low values 0.932 | S. cerevisiae deletion strains, locus YDR052C, strain DBF4, hits give low values 0.98 | S. cerevisiae deletion strains, locus YDR054C, strain cdc34, hits give low values 0.988 | S. cerevisiae deletion strains, locus YDR226W, strain ADK1, hits give low values 0.984 | S. cerevisiae deletion strains, locus YDR477W, strain SNF1, hits give low values 0.964 | S. cerevisiae deletion strains, locus YER123W, strain YCK3, hits give low values 0.933 | S. cerevisiae deletion strains, locus YER133W, strain GLC7, hits give low values 0.933 | S. cerevisiae deletion strains, locus YFL009W, strain cdc4, hits give low values 0.979 | S. cerevisiae deletion strains, locus YFL029C, strain CAK1, hits give low values 0.985 | S. cerevisiae deletion strains, locus YFR003C, strain YPI1, hits give low values 0.977 | S. cerevisiae deletion strains, locus YFR019W, strain FAB1, hits give low values 0.891 | S. cerevisiae deletion strains, locus YFR028C, strain CDC14, hits give low values 0.985 | S. cerevisiae deletion strains, locus YGR040W, strain KSS1, hits give low values 0.949 | [24] 0.958 | S. cerevisiae deletion strains, locus YGR092W, strain DBF2, hits give low values 0.937 | [25] 0.837 | [26] 0.978 | S. cerevisiae deletion strains, locus YHR205W, strain SCH9, hits give low values 0.955 | S. cerevisiae deletion strains, locus YIL147C, strain SLN1, hits give low values 0.982 | [27] 0.948 | S. cerevisiae deletion strains, locus YJL128C, strain PBS2, hits give low values 0.936 | S. cerevisiae deletion strains, locus YJL157C, strain FAR1, hits give low values 0.946 | S. cerevisiae deletion strains, locus YJR016C, strain ILV3, hits give low values 0.991 | S. cerevisiae deletion strains, locus YJR066W, strain TOR1 (second series), hits give low values 0.92 | [28] 0.975 | S. cerevisiae deletion strains, locus YKL048C, strain ELM1, hits give low values 0.945 | S. cerevisiae deletion strains, locus YKL067W, strain YNK1, hits give low values 0.934 | S. cerevisiae deletion strains, locus YKL101W, strain HSL1, hits give low values 0.916 | S. cerevisiae deletion strains, locus YKL193C, strain SDS22, hits give low values 0.984 | [29] 0.995 | S. cerevisiae deletion strains, locus YLR133W, strain CKI1, hits give low values 0.941 | S. cerevisiae deletion strains, locus YLR403W, strain SFP1, hits give low values 0.954 | S. cerevisiae deletion strains, locus YML070W, strain DAK1, hits give low values 0.923 | S. cerevisiae deletion strains, locus YMR001C, strain CDC5, hits give low values 0.984 | S. cerevisiae deletion strains, locus YMR205C, strain PFK2 (second series), hits give low values 0.954 | S. cerevisiae deletion strains, locus YMR277W, strain FCP1, hits give low values 0.983 | S. cerevisiae deletion strains, locus YNL006W, strain LST8, hits give low values 0.98 | S. cerevisiae deletion strains, locus YNL020C, strain ARK1, hits give low values 0.919 | S. cerevisiae deletion strains, locus YNL161W, strain CBK1, hits give low values 0.977 | [31] 0.991 | [32] 0.989 | S. cerevisiae deletion strains, locus YNL222W, strain SSU72, hits give low values 0.979 | S. cerevisiae deletion strains, locus YNL307C, strain MCK1 (second series), hits give low values 0.897 | S. cerevisiae deletion strains, locus YOL078W, strain AVO1, hits give low values 0.991 | S. cerevisiae deletion strains, locus YOL136C, strain PFK27, hits give low values 0.92 | S. cerevisiae deletion strains, locus YOR061W, strain CKA2, hits give low values 0.917 | [33] 1.03 | [34] 0.887 | S. cerevisiae deletion strains, locus YOR329C, strain SCD5, hits give low values 0.974 | S. cerevisiae deletion strains, locus YPL031C, strain PHO85, hits give low values 0.95 | S. cerevisiae deletion strains, locus YPL153C, strain RAD53, hits give low values 0.982 | S. cerevisiae deletion strains, locus YPL204W, strain HRR25, hits give low values 0.941 | S. cerevisiae deletion strains, locus YPL209C, strain IPL1, hits give low values 0.977 | S. cerevisiae deletion strains, locus YPR025C, strain CCL1, hits give low values 0.977 | S. cerevisiae deletion strains, locus YPR106W, strain ISR1, hits give low values 0.988 | S. cerevisiae deletion strains, locus YPR111W, strain DBF20, hits give low values 0.969 | S. cerevisiae deletion strains, strain NNK1, hits give low values 0.989 | S. cerevisiae deletion strains, strain TSCII, hits give low values 0.983
